Measured values reported in PubChem BioAssay AID1159580 (chemical genetic matrix, 2015).
Among all 5,500 compounds or so, about 2,000 (36%) were called active. Another 18% or so got no clear call; they are omitted. Cut-off read from the data, not from the text of the source: active = normalized growth mostly below about 0.91 (no sharp cut-off); inconclusive = no clear call, values can overlap the other calls; inactive = mostly above about 0.92. The list shows a part of the results.

Experiment: chemical genetic growth profiling, strain panel (AID 1159580);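 note: tested at 20 µM; growth read once vehicle control cultures reached saturation at 30 °C; 1 = growth at the plate median or of vehicle wells; lower values mean less growth of the strain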
Settings: growth OD

Measured: normalized growth

CCOC(N)=O
inactive: S. cerevisiae deletion strains, locus YJR075W, strain HOC1, stronger effect = lower value 1.01 | S. cerevisiae deletion strains, locus YKL009W, strain mrt4, stronger effect = lower value 1.02 | S. cerevisiae deletion strains, locus YKL068W, stronger effect = lower value 1.01 | S. cerevisiae deletion strains, locus YKL085W, strain MDH1 (second series), stronger effect = lower value 1 | S. cerevisiae deletion strains, locus YKL085W, strain MDH1, stronger effect = lower value 1 | S. cerevisiae deletion strains, locus YKL160W, strain elf1, stronger effect = lower value 0.994 | S. cerevisiae deletion strains, locus YKL190W, strain CNB1, stronger effect = lower value 1 | S. cerevisiae deletion strains, locus YKR001C, strain vps1, stronger effect = lower value 1.01 | S. cerevisiae deletion strains, locus YKR026C, strain gcn3, stronger effect = lower value 0.992 | S. cerevisiae deletion strains, locus YKR091W, strain srl3, stronger effect = lower value 0.992 | S. cerevisiae deletion strains, locus YLL001W, strain dnm1, stronger effect = lower value 1.01 | S. cerevisiae deletion strains, locus YLL026W, stronger effect = lower value 0.998 | S. cerevisiae deletion strains, locus YLL041C, strain sdh2, stronger effect = lower value 0.995 | S. cerevisiae deletion strains, locus YLR027C, strain aat2, stronger effect = lower value 0.996 | S. cerevisiae deletion strains, locus YLR039C, strain RIC1, stronger effect = lower value 1.01 | S. cerevisiae deletion strains, locus YLR058C, strain SHM2, stronger effect = lower value 1 | S. cerevisiae deletion strains, locus YLR102C, strain apc9, stronger effect = lower value 1.02 | S. cerevisiae deletion strains, locus YLR113W, strain HOG1, stronger effect = lower value 0.989 | S. cerevisiae deletion strains, locus YLR221C, strain rsa3, stronger effect = lower value 0.992 | S. cerevisiae deletion strains, locus YLR258W, strain gsy2, stronger effect = lower value 0.99 | S. cerevisiae deletion strains, locus YLR262C, strain YPT6 (second series), stronger effect = lower value 0.998 | S. cerevisiae deletion strains, locus YLR262C, strain YPT6, stronger effect = lower value 0.977 | S. cerevisiae deletion strains, locus YLR268W, strain sec22, stronger effect = lower value 1 | S. cerevisiae deletion strains, locus YLR320W, strain mms22, stronger effect = lower value 0.988 | S. cerevisiae deletion strains, locus YLR330W, strain CHS5, stronger effect = lower value 1.01 | S. cerevisiae deletion strains, locus YLR342W, strain FKS1 (second series), stronger effect = lower value 1.04 | S. cerevisiae deletion strains, locus YLR342W, strain FKS1, stronger effect = lower value 0.987 | S. cerevisiae deletion strains, locus YLR357W, strain rsc2, stronger effect = lower value 0.97 | S. cerevisiae deletion strains, locus YLR370C, strain arc18, stronger effect = lower value 0.995 | S. cerevisiae deletion strains, locus YLR371W, strain rom2, stronger effect = lower value 1.02 | S. cerevisiae deletion strains, locus YLR384C, strain iki3, stronger effect = lower value 0.999 | S. cerevisiae deletion strains, locus YLR418C, strain cdc73, stronger effect = lower value 0.996 | S. cerevisiae deletion strains, locus YML016C, strain PPZ1, stronger effect = lower value 0.997 | S. cerevisiae deletion strains, locus YML032C, strain rad52, stronger effect = lower value 1.02 | S. cerevisiae deletion strains, locus YML120C, strain ndi1, stronger effect = lower value 1.02 | S. cerevisiae deletion strains, locus YML124C, strain tub3, stronger effect = lower value 0.995 | S. cerevisiae deletion strains, locus YMR058W, strain fet3, stronger effect = lower value 1 | S. cerevisiae deletion strains, locus YMR078C, strain ctf18, stronger effect = lower value 1.01 | S. cerevisiae deletion strains, locus YMR125W, strain sto1, stronger effect = lower value 0.986 | S. cerevisiae deletion strains, locus YMR129W, stronger effect = lower value 1 | S. cerevisiae deletion strains, locus YMR205C, strain PFK2, stronger effect = lower value 0.982 | S. cerevisiae deletion strains, locus YMR223W, strain ubp8, stronger effect = lower value 1.02 | S. cerevisiae deletion strains, locus YMR231W, strain pep5, stronger effect = lower value 0.995 | S. cerevisiae deletion strains, locus YMR263W, strain SAP30, stronger effect = lower value 0.998 | S. cerevisiae deletion strains, locus YMR307W, strain GAS1, stronger effect = lower value 1.02 | S. cerevisiae deletion strains, locus YNL067W, strain RPL9B, stronger effect = lower value 0.999 | S. cerevisiae deletion strains, locus YNL071W, strain lat1, stronger effect = lower value 1.01 | S. cerevisiae deletion strains, locus YNL128W, strain TEP1, stronger effect = lower value 1.01 | S. cerevisiae deletion strains, locus YNL153C, strain GIM3, stronger effect = lower value 0.995 | S. cerevisiae deletion strains, locus YNL183C, strain NPR1, stronger effect = lower value 0.925 | S. cerevisiae deletion strains, locus YNL209W, strain ssb2, stronger effect = lower value 1 | S. cerevisiae deletion strains, locus YNL233W, strain BNI4, stronger effect = lower value 1 | S. cerevisiae deletion strains, locus YNL248C, strain rpa49, stronger effect = lower value 1 | S. cerevisiae deletion strains, locus YNL250W, strain rad50, stronger effect = lower value 1.02 | S. cerevisiae deletion strains, locus YNL271C, strain bni1, stronger effect = lower value 1.02 | S. cerevisiae deletion strains, locus YNL298W, strain CLA4, stronger effect = lower value 1.02 | S. cerevisiae deletion strains, locus YNL307C, strain MCK1, stronger effect = lower value 1.01 | S. cerevisiae deletion strains, locus YNL322C, strain KRE1 (second series), stronger effect = lower value 0.994 | S. cerevisiae deletion strains, locus YNL322C, strain KRE1, stronger effect = lower value 1 | S. cerevisiae deletion strains, locus YNR049C, strain mso1, stronger effect = lower value 1.01 | S. cerevisiae deletion strains, locus YNR052C, strain pop2, stronger effect = lower value 1.01 | S. cerevisiae deletion strains, locus YOL006C, strain TOP1, stronger effect = lower value 1 | S. cerevisiae deletion strains, locus YOL012C, strain htz1 1.41 | S. cerevisiae deletion strains, locus YOL147C, strain pex11, stronger effect = lower value 1.01 | S. cerevisiae deletion strains, locus YOR001W, strain rrp6, stronger effect = lower value 0.994 | S. cerevisiae deletion strains, locus YOR061W, strain CKA2, stronger effect = lower value 1 | S. cerevisiae deletion strains, locus YOR069W, strain VPS5, stronger effect = lower value 1 | S. cerevisiae deletion strains, locus YOR070C, strain gyp1, stronger effect = lower value 0.991 | S. cerevisiae deletion strains, locus YOR080W, strain dia2, stronger effect = lower value 0.994 | S. cerevisiae deletion strains, locus YOR083W, strain WHI5, stronger effect = lower value 1 | S. cerevisiae deletion strains, locus YOR106W, strain vam3, stronger effect = lower value 0.998 | S. cerevisiae deletion strains, locus YOR136W, strain idh2, stronger effect = lower value 1.01 | S. cerevisiae deletion strains, locus YOR144C, strain elg1, stronger effect = lower value 1.01 | S. cerevisiae deletion strains, locus YOR184W, strain ser1, stronger effect = lower value 1.01 | S. cerevisiae deletion strains, locus YOR231W, strain MKK1, stronger effect = lower value 1 | S. cerevisiae deletion strains, locus YOR265W, strain rbl2, stronger effect = lower value 0.986 | S. cerevisiae deletion strains, locus YOR270C, strain vph1, stronger effect = lower value 1 | S. cerevisiae deletion strains, locus YOR290C, strain snf2, stronger effect = lower value 0.997 | S. cerevisiae deletion strains, locus YOR316C, strain cot1, stronger effect = lower value 1.02 | S. cerevisiae deletion strains, locus YPL051W, strain arl3, stronger effect = lower value 1 | S. cerevisiae deletion strains, locus YPL055C, strain LGE1, stronger effect = lower value 0.976 | S. cerevisiae deletion strains, locus YPL078C, strain atp4, stronger effect = lower value 0.989 | S. cerevisiae deletion strains, locus YPL106C, strain sse1, stronger effect = lower value 0.969 | S. cerevisiae deletion strains, locus YPL240C, strain hsp82, stronger effect = lower value 0.995 | S. cerevisiae deletion strains, locus YPL241C, strain CIN2, stronger effect = lower value 0.992 | S. cerevisiae deletion strains, locus YPL256C, strain CLN2, stronger effect = lower value 0.987 | S. cerevisiae deletion strains, locus YPR119W, strain clb2, stronger effect = lower value 1.01 | S. cerevisiae deletion strains, locus YPR141C, strain kar3, stronger effect = lower value 1.01 | S. cerevisiae deletion strains, locus YPR163C, strain tif3, stronger effect = lower value 1.01 | S. cerevisiae deletion strains, locus YPR167C, strain met16, stronger effect = lower value 1.01 | S. cerevisiae deletion strains, strain wtn01, stronger effect = lower value 1 | S. cerevisiae strains, strain wild type, stronger effect = lower value 1.01
